Source: PubChem BioAssay
PINK1 modulator – PINK1 expression modulation; Potency, µM (series often up to 76.6 µM), without a hit: top-dose activation (PINK1 increase), hits mostly activators; 410,000 compounds, 0.2% hits; PINK1 immunofluorescence, high-content cytometry, 24 h; active = well fitted activation curve with a large enough effect; inconclusive = small, poorly fitted or top-dose-only effect; cell line not stated here; also: % of control where 0% means no effect; nearly all actives have a fitted effect of over 65% in size
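Stable cell line treated 24 h with compounds at 5 concentrations (CCCP controls), then fixed and immunostained for PINK1 plus nuclear and cell stains; PINK1 immunofluorescence quantified by laser-scanning microplate cytometry.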
SW480 rerep – inducers of DNA re-replication in SW480 colon cancer cells; SW480 DNA re-replication, Hoechst DNA content imaging, 48 h; Potency, µM (top dose mostly 46.1 µM), inactives show at the highest dose re-replication activation, hits mostly activators; 340,000 compounds, 1.8% hits; also: % of control where 0% means no effect; nearly all actives have a fitted effect of over 55% in size
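250 cells/well; 23 nL cpd via pin tool; 48 hr, 37 C, 5% CO2; Hoechst 40 min; imager read of total nuclear intensity, ex 405/em 500-530 nm.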
MCF10A rereplic – induces DNA re-replication in MCF 10a normal breast cells; MCF 10A DNA re-replication, Hoechst nuclear intensity, 48 h; 350,000 compounds, 2.9% hits; Potency, µM (top dose mostly 46.1 µM), inactives show at the highest dose activity, positive = re-replication, actives largely listed as activators; also: % of control where 0% means no effect; nearly all actives have a fitted effect of over 50% in size
KB-3-1 tox – KB-3-1 parental cell cytotoxicity | KB-3-1 viability, CellTiter-Glo ATP luminescence, 72 h | Potency, µM (doses to about 46.1 µM), hits mostly cytotoxic | 400,000 compounds, 1.4% hits | AID 1347075; also: % is scaled to controls: 0 for no effect and ±100 for the full control effect; nearly all actives have a fitted effect of over 60% in size
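Luminescent ATP read-out (CellTiter-Glo) measures survival of drug-naive KB-3-1 cells after 72 h compound exposure at 37 °C. Titration series was screened from lowest to highest concentration, with DMSO vehicle plates as background controls.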
KB-V1 cytotox – KB-V1 MDR subline cytotoxicity | KB-V1 MDR cells viability, CellTiter-Glo, 72 h | Potency, µM (highest dose often 46.1 µM), actives largely listed as cytotoxic | 400,000 compounds, 3.4% hits; also: % is scaled to controls: 0 for no effect and ±100 for the full control effect; nearly all actives have a fitted effect of over 60% in size
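Cytotoxicity via CellTiter-Glo luminescence after 72 h compound exposure at 37 degrees C. Cells: drug-selected KB-V1 line, DMEM phenol-red free plus 10% FBS. Compounds tested at multiple concentrations; normalized data fitted to concentration-effect curves.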
An asterisk follows results filed as active; ! = a repeat was not active; [ ] = dose if it differs, or a comment. Only some compounds are listed: those with a hit (about 6.7% of all), similar ones and a draw of the others. Unless noted, calls follow the shape of the dose curve; as a rule, active = well fitted curve in the direction sought with a large enough effect; inconclusive = small, poorly fitted or top-dose-only effect, or another doubt; inactive = no such curve, though single readings can be large; an effect the other way counts as inactive or inconclusive. Potency is read from the fitted curve at half-maximal effect.

How did CCC(C)C1NC(=O)C2CCCN2C(=O)C(CC(C)C)OC(=O)CCNC(=O)C(C)N(C)C(=O)C(C(C)C)N(C)C1=O (stereo unspecified) do in these assays?
PINK1 modulator: -2.4%; SW480 rerep: 11.6µM*; MCF10A rereplic: inconclusive; KB-3-1 tox: 4.61µM*; KB-V1 cytotox: inactive

How did O=C1CC2OCC=C3CN4CC[C@]56c7ccccc7N1C5C2[C@H]3C[C@H]46 (stereo partly specified) do in these assays?
SW480 rerep: -3.3%

What do the screens show for `CC1(C)C(C=C(Cl)Cl)C1C(=O)OCc1cccc(Oc2ccccc2)c1` (stereo unspecified)?
PINK1 modulator: 7.3%; SW480 rerep: -48.4%; MCF10A rereplic: 0.0052µM*!; KB-3-1 tox: inactive; KB-V1 cytotox: inactive

How did CC(C)CC(CN)CC(=O)O (stereo unspecified) do in these assays?
SW480 rerep: 3.2%; MCF10A rereplic: 4.7%

Results for Nc1c(C(=O)Nc2cccc(F)c2)sc2nc(-c3cccs3)ccc12 ?
PINK1 modulator: inconclusive; KB-3-1 tox: inactive; KB-V1 cytotox: inactive

Results for CCOC(=O)[C@]12Cc3cc(Cl)ccc3[C@H]1N(CC(=O)OC)C(=O)c1ccccc12 ?
PINK1 modulator: -1.4%; KB-3-1 tox: 3.66µM*; KB-V1 cytotox: 11.6µM*

What do the screens show for `CCN(CC)CCOC(=O)C(C)(c1ccccc1)c1ccccc1`?
SW480 rerep: 0.9%; MCF10A rereplic: inconclusive

How did COC1CCC(OC2CC(C3(C)CCC4(CC(O)C(C)C(C(C)/C=C(\C)C(=O)C(C)CC(C)C(=O)O)O4)O3)OC3(OC(C4OC(O)(CO)C(C)CC4C)CC3C)C2C)OC1C (stereo unspecified) do in these assays?
PINK1 modulator: -1.4%; SW480 rerep: inconclusive; MCF10A rereplic: 1.46µM*; KB-3-1 tox: inconclusive; KB-V1 cytotox: inactive

How did c1cc2c(cc1CCNC1C3CC4CC(C3)CC1C4)OCO2 (stereo unspecified) do in these assays?
PINK1 modulator: 0.2%; SW480 rerep: -4.8%; MCF10A rereplic: 9.1%; KB-3-1 tox: inactive; KB-V1 cytotox: 20.6µM*

What do the screens show for `CC(CO)NC(=O)C1C=C2c3cccc4[nH]cc(c34)CC2N(C)C1` (stereo unspecified)?
SW480 rerep: -2.5%; MCF10A rereplic: -3.9%

How did CCCCCCn1c(=O)c(C(=O)Nc2ncccc2O)c(O)c2ccccc21 do in these assays?
PINK1 modulator: 4.2%; SW480 rerep: -2.6%; MCF10A rereplic: -7.3%; KB-3-1 tox: 7.31µM*; KB-V1 cytotox: inconclusive

Results for COC[C@H]1OC(=O)c2coc3c2[C@@]1(C)C1=C(C3=O)C2CCC(=O)[C@@]2(C)C[C@H]1OC(C)=O (stereo partly specified) ?
PINK1 modulator: 3.9%

How did CCCCCCCCCc1ccc(O)cc1 do in these assays?
PINK1 modulator: -0.6%

How did Cc1ccc(C(=O)Nc2ccccc2)cc1S(=O)(=O)N1CCCC1 do in these assays?
PINK1 modulator: 0.9%; KB-3-1 tox: inconclusive; KB-V1 cytotox: 14.6µM*

How did COC1=C(C)C(=O)c2c(c(COC(N)=O)c3n2C[C@@H]2[C@@H]3N2C)C1=O (stereo partly specified) do in these assays?
PINK1 modulator: -1.2%; KB-3-1 tox: inactive; KB-V1 cytotox: inconclusive

What do the screens show for `NCCNc1ccc([N+](=O)[O-])c2cccnc12`?
PINK1 modulator: 0.1%; SW480 rerep: 24.2%; MCF10A rereplic: 0.651µM*; KB-3-1 tox: inconclusive; KB-V1 cytotox: inactive

What do the screens show for `Cc1ccc(-n2c(-c3cccs3)nc3ccccc3c2=O)cc1`?
PINK1 modulator: 0.8%; SW480 rerep: -4.8%; MCF10A rereplic: 11.4%; KB-3-1 tox: inactive; KB-V1 cytotox: 23.1µM*

What do the screens show for `N#CC1c2ccccc2-n2nncc2CN1Cc1cc(Cl)cc(Cl)c1` (stereo unspecified)?
PINK1 modulator: 3.9%; SW480 rerep: inconclusive; MCF10A rereplic: 6.51µM*; KB-3-1 tox: 5.8µM*; KB-V1 cytotox: inconclusive

Results for Cc1cccc(-n2c(O)c(/C=C3/C(c4ccccc4)=Nc4ccccc43)c(=O)[nH]c2=O)c1 ?
PINK1 modulator: 3.1%; SW480 rerep: 3.66µM*; MCF10A rereplic: 3.66µM*; KB-3-1 tox: 5.17µM*; KB-V1 cytotox: inconclusive

What do the screens show for `CCOC(=O)c1ccccc1C(=O)OCC`?
PINK1 modulator: 0.0%; SW480 rerep: -54.1%; MCF10A rereplic: 12.3%; KB-3-1 tox: inactive; KB-V1 cytotox: inactive

How did O=C(Nc1ccccc1)C1=C[C@H](c2ccccc2)C[C@H](OCCCCO)O1 do in these assays?
PINK1 modulator: 12.7%; SW480 rerep: 0.9%; MCF10A rereplic: 18.4µM*; KB-3-1 tox: inconclusive; KB-V1 cytotox: inconclusive

How did COc1cc2c(c(OC)c1OC)-c1ccc(O)cc1C(NC(C)=O)CC2 (stereo unspecified) do in these assays?
PINK1 modulator: 10.5%; SW480 rerep: 0.058µM*; MCF10A rereplic: 0.058µM*; KB-3-1 tox: inconclusive; KB-V1 cytotox: inconclusive

What do the screens show for `O=c1oc2cccnc2n1CCS(=O)(=O)c1ccc(F)cc1`?
PINK1 modulator: 0.7%; SW480 rerep: inconclusive; MCF10A rereplic: 20.6µM*; KB-3-1 tox: inactive; KB-V1 cytotox: inactive

Results for C=C1CC[C@H](O)C/C1=C/C=C1\CCC[C@]2(C)[C@@H]([C@H](C)CCCC(C)C)CC[C@@H]12 ?
SW480 rerep: 14.7%; MCF10A rereplic: 23.7µM*

What do the screens show for `Cc1ccc(NC(=O)N2CCN(c3cc(-c4noc(C)n4)ccc3C)CC2)c(F)c1`?
PINK1 modulator: inconclusive; KB-3-1 tox: inactive; KB-V1 cytotox: inactive

Results for COc1ccccc1-n1c(O)c(C=Nc2c(C)n(C)n(-c3ccccc3)c2=O)c(=O)[nH]c1=O ?
PINK1 modulator: 7.1%[38.3 µM]; SW480 rerep: 23.1µM*; MCF10A rereplic: inconclusive; KB-3-1 tox: inactive; KB-V1 cytotox: inactive

How did CCC/C=C/C=C/C(=O)OC1/C(=C/C(=O)OC)CC2CC(C(C)O)OC(=O)CC(O)CC3CC(OC(C)=O)C(C)(C)C(O)(CC4C/C(=C/C(=O)OC)CC(/C=C\C(C)(C)C1(O)O2)O4)O3 (stereo unspecified) do in these assays?
SW480 rerep: inconclusive; MCF10A rereplic: 16.2%

How did O=C1NC(=O)N(c2ccccc2)C(=O)/C1=C\C=C\c1ccccc1 do in these assays?
PINK1 modulator: 0.1%; SW480 rerep: 3.26µM*; MCF10A rereplic: 23.1µM*; KB-3-1 tox: inconclusive; KB-V1 cytotox: inconclusive

What do the screens show for `CN(C)C(=S)SC(=S)N(C)C`?
SW480 rerep: 2.66µM*; MCF10A rereplic: 3.2%
